Our source for the outcome values is PubChem BioAssay AID743103 (Vanderbilt Specialized Chemistry Center, 2013).

The source made the active and inactive calls. How the calls were made is not given here.

The target of this test is Muscarinic acetylcholine receptor M3 (Homo sapiens) (UniProt P20309). As to the kind of experiment: off-target M3 muscarinic calcium response – cell-based, CHO-K1 hM3, Fluo-4 calcium flux, ACh EC20, counter-screen for M5 NAM project (AID 743103). In general terms: Calcium assays in cells follow changes in intracellular calcium, usually with a dye or a luminescent sensor.

On to `O=C(c1ccc(F)c(F)c1)N1CCN2C(=O)c3ccccc3C12c1ccccc1` (stereo not given), for which the outcome was inactive.

As for `O=C(c1cc(F)cc(F)c1)N1CCN2C(=O)c3ccccc3C12c1ccc(Cl)cc1` (stereo not given), the result was inactive.

For `O=C(c1ccc(F)c(F)c1)N1CCN2C(=O)c3ccccc3[C@@]12c1ccc(Cl)cc1`, the outcome was inactive.

Regarding `O=C(c1ccc(F)c(F)c1)N1CCN2C(=O)c3ccccc3C12c1ccc(Cl)cc1` (stereo not given), the outcome was inactive.

For `O=C(c1ccc(F)cc1)N1CCN2C(=O)c3ccccc3C12c1ccccc1` (stereo not given), the outcome was inactive.
